The record followed here is PMC8384837, “Expanding the binding specificity for RNA recognition by a PUF domain”.

Holding throughout (experiment): yeast three-hybrid, YBZ-1, SC-Leu-His + 0.5 mM 3-AT, 4 days
Settings in all cases: tags: N-Gal4 AD-HA kept; label: inside an RPR1-promoter hybrid RNA with tandem MS2 sites; ssRNA

Test [1] deals with PUM1 PUF domain R8-RGR (Homo sapiens, UniProt Q14671 828-1176, N1122R;Y1123G;Q1126R). In outline:
(§1)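 Repeat regions from input (SC-Leu) and selection (SC-Leu-His + 0.5 mM 3-AT) plates were PCR-amplified and Illumina-sequenced after four days of growth. The cells were strain YBZ-1 with a LexA–MS2 coat fusion and a HIS3 reporter, co-expressing Pumilio-1 PUF domain libraries and matching RNA elements from a centromeric plasmid. The interaction score is the log change in variant frequency from input to selection, taken in log2 with a pseudocount of 1 for absent variants.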

Test [2] concerns the target PUM1 PUF domain R5-RQC (Homo sapiens, UniProt Q14671 828-1176, C1007R;R1008Q;Q1011C). In outline:
as §1

For test [3], the target named is PUM1 PUF domain R4-CRS (Homo sapiens, UniProt Q14671 828-1176, N971C;H972R;Q975S). In outline: as §1
Test [4] addresses PUM1 PUF domain R5-CTR (Homo sapiens, UniProt Q14671 828-1176, R1008T;Q1011R). In outline: as §1
The target in test [5] is PUM1 PUF domain R5-RFD (Homo sapiens, UniProt Q14671 828-1176, C1007R;R1008F;Q1011D). The method in brief:
as §1

For test [6], the target named is PUM1 PUF domain R3-TRF (Homo sapiens, UniProt Q14671 828-1176, C935T;Q939F). The method in brief:
as §1

Test [7] addresses PUM1 PUF domain R3-GPT (Homo sapiens, UniProt Q14671 828-1176, C935G;R936P;Q939T). In outline: as §1
For test [8], the target named is PUM1 PUF domain R3-IYL (Homo sapiens, UniProt Q14671 828-1176, C935I;R936Y;Q939L). The method in brief:
as §1

Test [9] concerns the target PUM1 PUF domain R4-SML (Homo sapiens, UniProt Q14671 828-1176, N971S;H972M;Q975L). The method in brief:
as §1

Test [10] deals with PUM1 PUF domain R5-EFR (Homo sapiens, UniProt Q14671 828-1176, C1007E;R1008F;Q1011R). The method in brief: as §1
For test [11], the target named is PUM1 PUF domain R3-LWT (Homo sapiens, UniProt Q14671 828-1176, C935L;R936W;Q939T). The method in brief:
as §1

Test [12] concerns the target PUM1 PUF domain R5-DRQ (Homo sapiens, UniProt Q14671 828-1176, C1007D). In outline:
as §1

Test [13] addresses PUM1 PUF domain R5-KRP (Homo sapiens, UniProt Q14671 828-1176, C1007K;Q1011P). In outline: as §1
Test [14] concerns the target PUM1 PUF domain R7-KRG (Homo sapiens, UniProt Q14671 828-1176, S1079K;N1080R;E1083G). The method in brief: as §1
The target in test [15] is PUM1 PUF domain R1-TLF (Homo sapiens, UniProt Q14671 828-1176, S863T;R864L;Q867F). The method in brief: as §1
Test [16] has as its target PUM1 PUF domain R1-RIS (Homo sapiens, UniProt Q14671 828-1176, S863R;R864I;Q867S). In outline:
as §1

Test [17] addresses PUM1 PUF domain R1-SLR (Homo sapiens, UniProt Q14671 828-1176, R864L;Q867R). In outline:
as §1

Test [18] concerns the target PUM1 PUF domain R5-DHW (Homo sapiens, UniProt Q14671 828-1176, C1007D;R1008H;Q1011W). The method in brief: as §1
In test [19] the target is PUM1 PUF domain R3-EWE (Homo sapiens, UniProt Q14671 828-1176, C935E;R936W;Q939E). In outline:
as §1

The target of test [20] is PUM1 PUF domain R7-TVG (Homo sapiens, UniProt Q14671 828-1176, S1079T;N1080V;E1083G). The method in brief: as §1

Sequence of PUM1 PUF domain R5-RFD (Q14671 828-1176 C1007R/R1008F/Q1011D): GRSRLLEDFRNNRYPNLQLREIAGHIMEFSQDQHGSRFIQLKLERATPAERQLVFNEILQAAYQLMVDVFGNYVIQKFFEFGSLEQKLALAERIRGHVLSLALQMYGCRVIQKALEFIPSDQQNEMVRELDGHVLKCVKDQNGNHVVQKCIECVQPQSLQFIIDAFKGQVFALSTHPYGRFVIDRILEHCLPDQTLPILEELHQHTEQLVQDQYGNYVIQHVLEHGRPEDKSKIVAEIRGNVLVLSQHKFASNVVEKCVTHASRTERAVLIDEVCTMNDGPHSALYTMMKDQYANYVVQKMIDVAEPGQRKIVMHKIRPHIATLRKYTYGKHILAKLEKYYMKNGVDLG
Sequence of PUM1 PUF domain R5-RQC (Q14671 828-1176 C1007R/R1008Q/Q1011C): as the sequence (Q14671 828-1176 C1007R/R1008F/Q1011D) above, with F181Q, D184C counted along it
Sequence of PUM1 PUF domain R8-RGR (Q14671 828-1176 N1122R/Y1123G/Q1126R): as the sequence (Q14671 828-1176 C1007R/R1008F/Q1011D) above, with R180C, F181R, D184Q, N295R, Y296G, Q299R counted along it
Sequence of PUM1 PUF domain R5-DRQ (Q14671 828-1176 C1007D): as the sequence (Q14671 828-1176 C1007R/R1008F/Q1011D) above, with R180D, F181R, D184Q counted along it
Sequence of PUM1 PUF domain R5-CTR (Q14671 828-1176 R1008T/Q1011R): as the sequence (Q14671 828-1176 C1007R/R1008F/Q1011D) above, with R180C, F181T, D184R counted along it
Sequence of PUM1 PUF domain R5-KRP (Q14671 828-1176 C1007K/Q1011P): as the sequence (Q14671 828-1176 C1007R/R1008F/Q1011D) above, with R180K, F181R, D184P counted along it
Sequence of PUM1 PUF domain R1-TLF (Q14671 828-1176 S863T/R864L/Q867F): as the sequence (Q14671 828-1176 C1007R/R1008F/Q1011D) above, with S36T, R37L, Q40F, R180C, F181R, D184Q counted along it
Sequence of PUM1 PUF domain R4-CRS (Q14671 828-1176 N971C/H972R/Q975S): as the sequence (Q14671 828-1176 C1007R/R1008F/Q1011D) above, with N144C, H145R, Q148S, R180C, F181R, D184Q counted along it
Sequence of PUM1 PUF domain R5-DHW (Q14671 828-1176 C1007D/R1008H/Q1011W): as the sequence (Q14671 828-1176 C1007R/R1008F/Q1011D) above, with R180D, F181H, D184W counted along it
Sequence of PUM1 PUF domain R1-RIS (Q14671 828-1176 S863R/R864I/Q867S): as the sequence (Q14671 828-1176 C1007R/R1008F/Q1011D) above, with S36R, R37I, Q40S, R180C, F181R, D184Q counted along it

Take “GGCUAGAACUAGUGGAUCCCCCGGCGCCCGGCGGCUCGAGCCCGGGUAAGUGUAAAUAGUCUGCAUGCCGCCGGGCGCCAUGCCUGCAGGUCGACUCUAGAAAACAUG”: the binding signal in test [1] was 1.23 log2 enrichment (interaction score); in test [2], 1.84 log2 enrichment (interaction score); in test [3] it was 2.69 log2 enrichment (interaction score); in [4] it was 1.1 log2 enrichment (interaction score); in [5] it was 2.18 log2 enrichment (interaction score); in test [6], 4.8 log2 enrichment (interaction score). For the same sequence, the binding signal was 2.91 log2 enrichment (interaction score) in test [7]; 4.44 log2 enrichment (interaction score) in test [8]; 3.12 log2 enrichment (interaction score) in test [9]; 3.42 log2 enrichment (interaction score) in [10]; 3.77 log2 enrichment (interaction score) in test [11].
Turning to “GGCUAGAACUAGUGGAUCCCCCGGCGCCCGGCGGCUCGAGCCCGGGUAAGUGUCAAUAGUCUGCAUGCCGCCGGGCGCCAUGCCUGCAGGUCGACUCUAGAAAACAUG”, the binding signal in test [12] is 3.34 log2 enrichment (interaction score); in [2], 4.74 log2 enrichment (interaction score); in [13], 2.24 log2 enrichment (interaction score); in test [4], 4.38 log2 enrichment (interaction score); in test [5] it was 4.17 log2 enrichment (interaction score); in test [10], 1.31 log2 enrichment (interaction score).
Regarding “GGCUAGAACUAGUGGAUCCCCCGGCGCCCGGCGGCUCGAGCCCGGGUAAGUCUAAAUAGUCUGCAUGCCGCCGGGCGCCAUGCCUGCAGGUCGACUCUAGAAAACAUG”, the binding signal in test [14] is 2.64 log2 enrichment (interaction score).
Turning to “GGCUAGAACUAGUGGAUCCCCCGGCGCCCGGCGGCUCGAGCCCGGGUAAGUGUAAAUUGUCUGCAUGCCGCCGGGCGCCAUGCCUGCAGGUCGACUCUAGAAAACAUG”, the binding signal in [15] was 4.45 log2 enrichment (interaction score); in test [16] it was 3.81 log2 enrichment (interaction score); in test [17], 0.57 log2 enrichment (interaction score).
As for “GGCUAGAACUAGUGGAUCCCCCGGCGCCCGGCGGCUCGAGCCCGGGUAAGCGUAAAUAGUCUGCAUGCCGCCGGGCGCCAUGCCUGCAGGUCGACUCUAGAAAACAUG”, in test [1], the binding signal was 2.53 log2 enrichment (interaction score).
For the sequence “GGCUAGAACUAGUGGAUCCCCCGGCGCCCGGCGGCUCGAGCCCGGGUAAGUGUUAAUAGUCUGCAUGCCGCCGGGCGCCAUGCCUGCAGGUCGACUCUAGAAAACAUG”, the binding signal was 4.83 log2 enrichment (interaction score) in [2], 3.46 log2 enrichment (interaction score) in test [18] and 4.39 log2 enrichment (interaction score) in test [5].
Consider “GGCUAGAACUAGUGGAUCCCCCGGCGCCCGGCGGCUCGAGCCCGGGUAAGUGUAAUUAGUCUGCAUGCCGCCGGGCGCCAUGCCUGCAGGUCGACUCUAGAAAACAUG”, for which the binding signal in test [6] was 0.63 log2 enrichment (interaction score); in [7], 2.69 log2 enrichment (interaction score); in test [11], 4.05 log2 enrichment (interaction score); in test [19], 4.69 log2 enrichment (interaction score).
Take “GGCUAGAACUAGUGGAUCCCCCGGCGCCCGGCGGCUCGAGCCCGGGUAAGUUUAAAUAGUCUGCAUGCCGCCGGGCGCCAUGCCUGCAGGUCGACUCUAGAAAACAUG”: the values for the binding signal in test [14] and in [20] were 2.98 log2 enrichment (interaction score) and 4.37 log2 enrichment (interaction score), respectively.
Regarding “GGCUAGAACUAGUGGAUCCCCCGGCGCCCGGCGGCUCGAGCCCGGGUAAGUGUGAAUAGUCUGCAUGCCGCCGGGCGCCAUGCCUGCAGGUCGACUCUAGAAAACAUG”, the binding signal is 3.23 log2 enrichment (interaction score) in test [12], 0.17 log2 enrichment (interaction score) in test [13] and 2.73 log2 enrichment (interaction score) in test [5].
As for “GGCUAGAACUAGUGGAUCCCCCGGCGCCCGGCGGCUCGAGCCCGGGUAAGUGUAAGUAGUCUGCAUGCCGCCGGGCGCCAUGCCUGCAGGUCGACUCUAGAAAACAUG”, the binding signal in test [19] was 4.74 log2 enrichment (interaction score).
Turning to “GGCUAGAACUAGUGGAUCCCCCGGCGCCCGGCGGCUCGAGCCCGGGUAAGUGUAAAUCGUCUGCAUGCCGCCGGGCGCCAUGCCUGCAGGUCGACUCUAGAAAACAUG”, the binding signal in [17] was 3.37 log2 enrichment (interaction score).
